Drawing on ChEMBL document CHEMBL3988442, “University of Dundee, Small-Polar-MMV Screening Library” (2021), this text covers Percent Effect for 39 compounds.

Measured potencies and affinities stand elsewhere.

Chain of Protein translocase subunit SecA (Escherichia coli (strain K12)) (P10408 whole entry): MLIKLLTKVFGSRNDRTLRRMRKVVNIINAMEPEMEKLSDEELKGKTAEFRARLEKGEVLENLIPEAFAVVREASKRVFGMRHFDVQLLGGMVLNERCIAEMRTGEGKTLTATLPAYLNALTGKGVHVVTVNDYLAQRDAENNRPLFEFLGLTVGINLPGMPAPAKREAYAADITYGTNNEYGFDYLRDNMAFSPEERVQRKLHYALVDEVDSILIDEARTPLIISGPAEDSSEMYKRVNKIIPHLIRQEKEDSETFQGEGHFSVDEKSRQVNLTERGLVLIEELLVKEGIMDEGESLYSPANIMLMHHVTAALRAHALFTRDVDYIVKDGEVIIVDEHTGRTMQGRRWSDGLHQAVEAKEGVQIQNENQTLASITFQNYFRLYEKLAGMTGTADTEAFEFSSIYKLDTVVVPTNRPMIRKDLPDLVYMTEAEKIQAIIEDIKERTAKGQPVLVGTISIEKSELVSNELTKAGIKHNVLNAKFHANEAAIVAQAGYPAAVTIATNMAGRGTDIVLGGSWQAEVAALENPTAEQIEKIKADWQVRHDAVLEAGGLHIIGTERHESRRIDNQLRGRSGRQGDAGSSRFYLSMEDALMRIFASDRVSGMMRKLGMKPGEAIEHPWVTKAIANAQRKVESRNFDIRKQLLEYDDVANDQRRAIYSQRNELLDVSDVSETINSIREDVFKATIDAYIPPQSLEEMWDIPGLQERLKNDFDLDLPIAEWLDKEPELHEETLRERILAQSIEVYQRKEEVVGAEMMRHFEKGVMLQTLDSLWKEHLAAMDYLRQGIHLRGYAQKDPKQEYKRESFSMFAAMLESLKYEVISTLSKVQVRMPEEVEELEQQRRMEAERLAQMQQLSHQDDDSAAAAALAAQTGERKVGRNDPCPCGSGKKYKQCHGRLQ

The first assay addresses Protein translocase subunit SecA (Escherichia coli (strain K12)) (UniProt P10408). Put plainly: Assay to Identify E. coli SecA ATPase Inhibitors. The assay is classed as functional. To be noted: 30 µM. Set-up: scale not given: direction of the effect not stated beside the values.
Take `CN(CCO)Cc1nnc(C2CCN(C(=O)c3cccnc3)CC2)n1C`: the Percent Effect was -3.37%.
On the same count and under the same terms, the result for `CN(C)C(=O)NC1COC2(CCN(C(=O)Nc3ccccc3)CC2)C1` (stereo not drawn) reads 5.37%; that for `Cc1cc(C)c(CNC(=O)NCC(O)COc2ccccc2)c(=O)[nH]1` (stereo not drawn), -9.63%.
Consider `CCc1cnc2c(c1NCc1ccncc1)c(=O)n(C)c(=O)n2C`, for which the Percent Effect was 0.985%.
For `c1cc(C2CCCN2Cc2nnnn2C2CC2)cs1` (stereo not drawn), the Percent Effect is -2.2%.
Turning to `O=C(CC1CC1)N1CCn2cc(Cn3cncn3)nc2C1`, the Percent Effect was -2.33%.
Still for that read-out and setting: the same measure for `CN1CCN(Cc2cn3c(n2)CN(C(=O)N2CCOCC2)CC3)CC1`: -6.56%; for `CC(C)c1nc(C(=O)N2CCCC(n3cncn3)C2)c[nH]1` (stereo not drawn): -4.19%.
Turning to `CC(C)Cc1cc(C(=O)NCc2nnc[nH]2)[nH]n1`, the Percent Effect was -3.85%.
Consider `Cn1c(C(F)(F)F)nn(CCNC(=O)CSCc2ccccc2)c1=O`, for which the Percent Effect was -3.49%.
Take `O=C(NCCn1ccc(-c2ccncc2)n1)c1ccncc1`: the Percent Effect was -1.85%.
As to `CCn1cc(N)c(C(=O)NCc2cnn(C)c2)n1`, the Percent Effect was -3.38%.
With `COc1c(CNCc2ccnc(N3CCCC3)c2)c(C)nn1C`, the Percent Effect is -5.03%.
With `COCCn1cc(C(=O)N2CCCC2c2cc(C)no2)ccc1=O` (stereo not drawn), the Percent Effect was -2.03%.
For the compound `CC(C)C(=O)NCCCn1ncc2c(Cl)cccc21`, the Percent Effect was -4.7%.
With `Cc1c[nH]c(CN(C)C(=O)c2cccc(CCC(C)(C)O)c2)n1`, the Percent Effect was -4.48%.
In the case of `CC(O)CC(C)(C)CNC(=O)NCc1cccc(-n2ccnc2)c1` (stereo not drawn), the Percent Effect was -3.71%.
In the case of `CN(C)C(C)(C)CNC(=O)C(C)(C)c1ccccc1F`, the Percent Effect is -0.22%.
Regarding `Cc1cnn(CC2CCCN2C(=O)c2cc3ccccc3[nH]2)c1` (stereo not drawn), the Percent Effect was -8.63%.
Turning to `Cc1ccc(C(=O)N2CCN(S(C)(=O)=O)CC2)cc1N1CCNC1=O`, the Percent Effect is -5.92%.
In the case of `CC(=O)c1ccccc1C(=O)NCC1(CO)CC1`, the Percent Effect is -0.313%.
In the case of `Cn1nc(CNC(=O)C2COc3ccccc3O2)cc1C1CC1` (stereo not drawn), the Percent Effect was -5.12%.
Still for that read-out and setting: the same measure for `CN(CCCc1cnn(C)c1)C(=O)C1CCOC1` (stereo not drawn): -4.14%; for `CC(NC(=O)NCC1(c2ccccc2)CCC1)c1nncn1C` (stereo not drawn): -3.15%; for `CN(C)Cc1cc(=O)n2c(n1)CN(C(=O)Cc1ccsc1)CCC2`: 0.204%.
Regarding `COCCCNC(=O)CN(C)C(=O)c1cc(C)sc1C`, the Percent Effect was -3.23%.
On the same count and under the same terms, the result for `Cn1c(CN2CCCC2)nnc1C1CCCN(C(=O)C2CCOCC2)C1` (stereo not drawn) reads -3.02%; that for `COc1ccc(NC(C)=O)c(N2CCN(C(C)=O)CC2)n1`, -3.73%; that for `CC(=O)NCCc1cc(N2CCN(C(C)=O)CC2)nc(C2CC2)n1`, 2.03%.
Consider `NC(=O)CC1CCN(C(=O)CCOc2ccc(Cl)cc2)CC1`, for which the Percent Effect is -3.65%.
With `CCn1ccnc1CN1CCCC(CO)(Cc2cccc(Cl)c2)C1` (stereo not drawn), the Percent Effect was -5.53%.
Turning to `COc1cccc(C(=O)NS(=O)(=O)c2cccc(C#N)c2)c1OC`, the Percent Effect was -5.72%.
In the case of `Cc1csc(N2CCN(CCc3ccccn3)CC2C)n1` (stereo not drawn), the Percent Effect was -0.657%.
As to `Cn1nnc2c1CCN(Cc1ccccc1)C2COCC1CC1` (stereo not drawn), the Percent Effect is -1.15%.
Still for that read-out and setting: the same measure for `c1ccc(-c2noc3c2CN(CC2CC2)CC3)cc1`: -4.27%; for `CC(C)(C)c1n[nH]c(C2CN(C(=O)c3csnn3)CCO2)n1` (stereo not drawn): -8.03%; for `O=C(NC[C@H]1OC[C@@H]2CCN(Cc3ccco3)C[C@@H]21)c1ccsc1`: -1.93%.
With `CS(=O)(=O)NC[C@]12COC[C@H]1CN(C(=O)c1ccoc1)C2`, the Percent Effect was -3.11%.
As to `Cc1nn(C)c(N(C)C)c1CNCc1ccccc1CN(C)C`, the Percent Effect is -1.22%.

The target in the next assay is T1, Ubiquitin-activating enzyme e1, putative (Leishmania donovani (strain BPK282A1)) (UniProt E9BSI1).
T1 sequence (whole entry): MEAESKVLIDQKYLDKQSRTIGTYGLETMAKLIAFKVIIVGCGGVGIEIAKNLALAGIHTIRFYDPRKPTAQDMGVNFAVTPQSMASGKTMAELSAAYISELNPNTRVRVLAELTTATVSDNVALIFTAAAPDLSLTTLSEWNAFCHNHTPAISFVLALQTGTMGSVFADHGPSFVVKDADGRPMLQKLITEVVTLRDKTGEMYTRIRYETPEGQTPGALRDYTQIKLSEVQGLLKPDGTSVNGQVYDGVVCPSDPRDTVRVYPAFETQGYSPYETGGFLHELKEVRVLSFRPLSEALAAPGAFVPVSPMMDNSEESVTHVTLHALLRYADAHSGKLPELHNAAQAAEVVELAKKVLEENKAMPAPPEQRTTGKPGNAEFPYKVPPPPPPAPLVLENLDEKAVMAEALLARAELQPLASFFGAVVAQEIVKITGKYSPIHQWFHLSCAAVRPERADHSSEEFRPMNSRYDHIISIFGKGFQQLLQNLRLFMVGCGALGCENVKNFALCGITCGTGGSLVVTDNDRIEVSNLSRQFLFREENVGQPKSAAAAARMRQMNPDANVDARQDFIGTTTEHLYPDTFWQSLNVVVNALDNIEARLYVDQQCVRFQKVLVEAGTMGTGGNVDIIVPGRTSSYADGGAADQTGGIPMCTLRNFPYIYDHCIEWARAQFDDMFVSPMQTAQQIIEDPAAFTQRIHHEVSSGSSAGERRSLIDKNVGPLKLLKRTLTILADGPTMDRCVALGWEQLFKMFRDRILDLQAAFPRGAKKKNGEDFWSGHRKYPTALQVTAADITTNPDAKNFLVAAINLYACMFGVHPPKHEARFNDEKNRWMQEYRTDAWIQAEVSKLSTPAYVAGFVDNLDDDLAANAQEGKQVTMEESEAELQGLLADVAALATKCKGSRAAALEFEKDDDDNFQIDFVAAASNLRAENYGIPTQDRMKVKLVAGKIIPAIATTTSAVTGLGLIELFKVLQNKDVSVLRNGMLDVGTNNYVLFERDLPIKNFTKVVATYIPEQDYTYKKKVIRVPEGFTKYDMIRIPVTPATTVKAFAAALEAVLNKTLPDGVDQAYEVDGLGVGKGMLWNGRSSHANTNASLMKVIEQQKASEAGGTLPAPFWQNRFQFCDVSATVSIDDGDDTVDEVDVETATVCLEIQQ
The assay can be described thus: Leishmania donovani Ubiquitin Activating Enzyme (LdE1). To be noted: 30 µM. Set-up: scale not given: direction of the effect not stated beside the values. It counts as functional.
Regarding `CN(CCO)Cc1nnc(C2CCN(C(=O)c3cccnc3)CC2)n1C`, the Percent Effect amounted to 16%.
For the compound `CN(C)C(=O)NC1COC2(CCN(C(=O)Nc3ccccc3)CC2)C1` (stereo not drawn), the Percent Effect turned out to be 18.7%.
`Cc1cc(C)c(CNC(=O)NCC(O)COc2ccccc2)c(=O)[nH]1` (stereo not drawn): the Percent Effect was determined as 7.89%.
For the compound `CCc1cnc2c(c1NCc1ccncc1)c(=O)n(C)c(=O)n2C`, the Percent Effect stood at 8.22%.
Still for that read-out and setting: the result for `c1cc(C2CCCN2Cc2nnnn2C2CC2)cs1` (stereo not drawn) reads 4.17%.
As to `O=C(CC1CC1)N1CCn2cc(Cn3cncn3)nc2C1`, the Percent Effect was found to be 10.4%.
On to `CN1CCN(Cc2cn3c(n2)CN(C(=O)N2CCOCC2)CC3)CC1`, for which the Percent Effect is 5.2%.
On the same count and under the same terms, the result for `CC(C)c1nc(C(=O)N2CCCC(n3cncn3)C2)c[nH]1` (stereo not drawn) reads 11.4%; that for `CC(C)Cc1cc(C(=O)NCc2nnc[nH]2)[nH]n1`, 7.89%; that for `Cn1c(C(F)(F)F)nn(CCNC(=O)CSCc2ccccc2)c1=O`, 8.22%.
`O=C(NCCn1ccc(-c2ccncc2)n1)c1ccncc1`: the Percent Effect was 5.48%.
For the compound `CCn1cc(N)c(C(=O)NCc2cnn(C)c2)n1`, the Percent Effect is 5.2%.
`COc1c(CNCc2ccnc(N3CCCC3)c2)c(C)nn1C`: the Percent Effect was 3.8%.
Regarding `COCCn1cc(C(=O)N2CCCC2c2cc(C)no2)ccc1=O` (stereo not drawn), the Percent Effect stood at 8.11%.
On to `CC(C)C(=O)NCCCn1ncc2c(Cl)cccc21`, for which the Percent Effect stood at 10.4%.
As to `Cc1c[nH]c(CN(C)C(=O)c2cccc(CCC(C)(C)O)c2)n1`, the Percent Effect turned out to be 8%.
For the compound `CC(O)CC(C)(C)CNC(=O)NCc1cccc(-n2ccnc2)c1` (stereo not drawn), the Percent Effect was found to be 0%.
Take `CN(C)C(C)(C)CNC(=O)C(C)(C)c1ccccc1F`: the Percent Effect turned out to be 9.72%.
Regarding `Cc1cnn(CC2CCCN2C(=O)c2cc3ccccc3[nH]2)c1` (stereo not drawn), the Percent Effect worked out at 13%.
In the case of `Cc1ccc(C(=O)N2CCN(S(C)(=O)=O)CC2)cc1N1CCNC1=O`, the Percent Effect was determined as 8%.
For the compound `CC(=O)c1ccccc1C(=O)NCC1(CO)CC1`, the Percent Effect is 10.8%.
Still for that read-out and setting: the same measure for `Cn1nc(CNC(=O)C2COc3ccccc3O2)cc1C1CC1` (stereo not drawn): -2.6%; for `CN(CCCc1cnn(C)c1)C(=O)C1CCOC1` (stereo not drawn): 2.74%.
On to `CC(NC(=O)NCC1(c2ccccc2)CCC1)c1nncn1C` (stereo not drawn), for which the Percent Effect amounted to 13.2%.
For `CN(C)Cc1cc(=O)n2c(n1)CN(C(=O)Cc1ccsc1)CCC2`, the Percent Effect was found to be 2.6%.
Same read-out and setting: the result for `COCCCNC(=O)CN(C)C(=O)c1cc(C)sc1C` reads -359%.
Regarding `Cn1c(CN2CCCC2)nnc1C1CCCN(C(=O)C2CCOCC2)C1` (stereo not drawn), the Percent Effect came out at 5.41%.
Regarding `COc1ccc(NC(C)=O)c(N2CCN(C(C)=O)CC2)n1`, the Percent Effect was -2.7%.
On the same count and under the same terms, the result for `CC(=O)NCCc1cc(N2CCN(C(C)=O)CC2)nc(C2CC2)n1` reads -6.76%; that for `NC(=O)CC1CCN(C(=O)CCOc2ccc(Cl)cc2)CC1`, 10.5%; that for `CCn1ccnc1CN1CCCC(CO)(Cc2cccc(Cl)c2)C1` (stereo not drawn), 2.7%.
The same measure, in the same setting: the same measure for `COc1cccc(C(=O)NS(=O)(=O)c2cccc(C#N)c2)c1OC`: 10.8%; for `Cc1csc(N2CCN(CCc3ccccn3)CC2C)n1` (stereo not drawn): 8.22%; for `Cn1nnc2c1CCN(Cc1ccccc1)C2COCC1CC1` (stereo not drawn): 2.67%.
As for `c1ccc(-c2noc3c2CN(CC2CC2)CC3)cc1`, the Percent Effect turned out to be 2.74%.
The same measure, in the same setting: the result for `CC(C)(C)c1n[nH]c(C2CN(C(=O)c3csnn3)CCO2)n1` (stereo not drawn) reads 18.4%; that for `O=C(NC[C@H]1OC[C@@H]2CCN(Cc3ccco3)C[C@@H]21)c1ccsc1`, 8.22%.
Regarding `CS(=O)(=O)NC[C@]12COC[C@H]1CN(C(=O)c1ccoc1)C2`, the Percent Effect amounted to 7.79%.
On to `Cc1nn(C)c(N(C)C)c1CNCc1ccccc1CN(C)C`, for which the Percent Effect came to 24.1%.
